In test [1] the target is Luciferin 4-monooxygenase (Photinus pyralis) (UniProt P08659). Nature of the test: qHTS assay to identify small molecule inhibitors of firefly luciferase (AID 1224835). Note: nearly all actives have a fitted effect of over 25% in size. Note: potency is the fitted concentration of half-maximal effect. In outline: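 Biochemical qHTS: compounds run as interplate titrations against purified firefly enzyme, with D-luciferin and ATP each at its KM concentration. Light output recorded by CCD imaging.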
(In general: Quantitative high-throughput screening tests each substance at several concentrations.)

Test [2] in a line: qHTS assay to identify small molecule agonists of the constitutive androstane receptor (CAR) signaling pathway - cell viability counter screen (AID 1224836). Note: nearly all actives have a fitted effect of over 45% in size. Note: potency is the fitted concentration of half-maximal effect. In outline:
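HepG2-CYP2B6-hCAR, 2500 cells/well, 4 h pre-incubation; cpd 15 conc + PK11195 0.75 uM final; 23 h, 37 C/5% CO2; CellTiter-Fluor, fluorescence.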

Test [3] can be described thus: qHTS assay to identify small molecule antagonists of the constitutive androstane receptor (CAR) signaling pathway - cell viability counter screen (AID 1224837). Note: nearly all actives have a fitted effect of over 45% in size. Note: potency is the fitted concentration of half-maximal effect. In outline:
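Multiplexed cytotoxicity read-out for the CAR antagonist screen: double-stable HepG2-CYP2B6-hCAR cells co-treated with 50 nM CITCO (final) and compound over 15 concentrations, incubated 23 hr, then assessed by CellTiter-Fluor fluorescence.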

Test [4] concerns the target Nuclear receptor subfamily 1 group I member 3 (Homo sapiens) (UniProt Q14994). Briefly: qHTS assay to identify small molecule agonists of the constitutive androstane receptor (CAR) signaling pathway (AID 1224839). Note: nearly all actives have a fitted effect of over 15% in size. Note: potency is the fitted concentration of half-maximal effect. In outline:
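HepG2-CYP2B6-hCAR cells, 2500/well, 4 h pre-incubation; compounds 15 conc.; PK11195 0.75 uM final; 24 h, 37 C/5% CO2; ONE-Glo luciferase read.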

The nature of test [5]: qHTS assay to identify small molecule antagonists of the estrogen related receptor signaling pathway with the pleiotropic PPARgamma coactivator (PGC) from Tox21 10K library - cell viability counter screen (AID 1224840; active = well fitted cell-killing curve with a large enough effect in the repeat runs, not every such curve was filed as active; note: nearly all actives have a fitted effect of over 40% in size; note: potency is the fitted concentration of half-maximal effect). An outline of the steps: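 Step one, plate 2,000 PGC/ERR cells per well; step two, incubate 6 h at 37 C/5% CO2; step three, pin-transfer compounds; step four, incubate 17.5 h; step five, add CellTiter-Fluor and read fluorescence after 30 min.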

Test [6] is described as follows: qHTS assay to identify small molecule agonists of the hypoxia (HIF-1) signaling pathway - cell viability counter screen (AID 1224844; calls by dose curve; note: nearly all actives have a fitted effect of over 50% in size; note: potency is the fitted concentration of half-maximal effect). In outline: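 Tox21 10K compounds were added to HRE-bla ME-180 cells (0.5% dialyzed FBS) and incubated 17 hrs at 37C; ATP-based CellTiter-Glo luminescence then reported cell viability in the same wells.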
Test [7] addresses Thyrotropin receptor (Homo sapiens) (UniProt P16473). Briefly: qHTS assay to identify small molecule agonists of the thyroid stimulating hormone receptor (TSHR) signaling pathway (AID 1224843; calls by dose curve; note: nearly all actives have a fitted effect of over 45% in size; note: potency is the fitted concentration of half-maximal effect). An outline of the steps: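 TSHR-HEK293 cells in agonist mode, 30 min room-temperature step, then cAMP measured by competitive HTRF (cAMP-d2 with anti-cAMP cryptate) after 1 h at room temperature. Tested at 15 concentrations in triplicate.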

A short description of test [8]: qHTS assay to identify small molecule antagonists of the estrogen related receptor signaling pathway with the pleiotropic PPARgamma coactivator (PGC) from Tox21 10K library (AID 1224841; call rule not given here; note: actives are mostly falling curves and most rising ones were filed inactive; nearly all actives have a fitted effect of over 50% in size; note: potency is the fitted concentration of half-maximal effect). In outline: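 Antagonism in this quantitative HTS is taken from loss of luciferase signal in PGC/ERR cells. Cells (2,000/well) are treated with compounds in DMSO after a 6 h settling period and read by One-Glo luminescence after 18 h.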

Test [9] can be described thus: qHTS assay to identify small molecule agonists of the estrogen related receptor signaling pathway with the pleiotropic PPARgamma coactivator (PGC) from Tox21 10K library (AID 1224842). Note: nearly all actives have a fitted effect of over 15% in size. In outline:
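PGC/ERR reporter cell line, 2,000 cells per well, incubated 6 h at 37 C before 23 nL compound in DMSO was added. After 18 h at 37 C, One-Glo luminescence read following 30 min at room temperature.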

Test [10] has as its target Nuclear receptor subfamily 1 group I member 3 (Homo sapiens) (UniProt Q14994). Nature of the test: qHTS assay to identify small molecule antagonists of the constitutive androstane receptor (CAR) signaling pathway (AID 1224838). Note: nearly all actives have a fitted effect of over 40% in size. Note: potency is the fitted concentration of half-maximal effect. In outline:
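Compounds were titrated across 15 concentrations onto HepG2 cells double-stably expressing hCAR and a CYP2B6-2.2kb reporter, together with 50 nM CITCO (final). After 24 h at 37 C, luciferase activity was measured by luminescence.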

Several values for one entry are separate records, joined by “and”; a condition that tells them apart may be missing. Identical values can stand only once. Records with an inconclusive call do not appear. Where a structure was tested more than once in an assay, its records may differ in their call. Activity calls are given as the source filed them. Unless noted, calls come from the whole dose curve; as a rule, active = well fitted curve in the direction sought with a large enough effect in the repeat runs; inconclusive = weak or mixed curves; inactive = no such curve, though single readings can be large; an effect the other way counts as inactive or inconclusive. Starred links: 1 amine or outer side, 2 acyl side, 3 side chain; linkers in the order of their positions; H or OH if unused. Positions of bridges follow the written chain, without caps; N, C: chain ends. Non-standard residues stand in square brackets, D forms with d. Residues, ends and D or L forms follow the SMILES beside them. Chains are numbered I, II in the order given. Actinocin(9to1) = Cc1c2oc3c(C)ccc(C(=O)[*:1])c3nc-2c(C(=O)[*:2])c(N)c1=O; NMeV = CN[C@H](C(=O)O)C(C)C; Sar = CNCC(=O)O

Thyrotropin receptor (Homo sapiens), sequence (P16473 whole entry, looked up): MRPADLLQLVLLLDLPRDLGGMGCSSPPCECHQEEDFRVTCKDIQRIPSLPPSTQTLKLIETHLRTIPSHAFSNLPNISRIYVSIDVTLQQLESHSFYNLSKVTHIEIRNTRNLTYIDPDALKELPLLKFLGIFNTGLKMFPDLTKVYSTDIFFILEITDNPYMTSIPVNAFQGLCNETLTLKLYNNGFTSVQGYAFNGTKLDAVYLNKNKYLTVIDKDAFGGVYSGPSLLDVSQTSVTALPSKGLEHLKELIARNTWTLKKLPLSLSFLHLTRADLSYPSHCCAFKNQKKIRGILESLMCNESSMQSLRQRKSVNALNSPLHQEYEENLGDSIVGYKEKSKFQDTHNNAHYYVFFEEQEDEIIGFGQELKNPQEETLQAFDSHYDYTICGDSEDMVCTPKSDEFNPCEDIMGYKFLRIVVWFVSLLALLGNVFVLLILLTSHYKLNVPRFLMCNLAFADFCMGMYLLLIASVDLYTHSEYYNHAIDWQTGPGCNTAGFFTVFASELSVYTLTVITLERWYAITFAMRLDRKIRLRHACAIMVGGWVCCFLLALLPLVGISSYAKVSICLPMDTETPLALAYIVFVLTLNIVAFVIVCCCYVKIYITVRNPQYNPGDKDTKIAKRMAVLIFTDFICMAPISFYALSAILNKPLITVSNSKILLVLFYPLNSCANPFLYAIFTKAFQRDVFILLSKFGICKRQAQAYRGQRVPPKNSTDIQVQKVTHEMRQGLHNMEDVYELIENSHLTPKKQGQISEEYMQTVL
Nuclear receptor subfamily 1 group I member 3 (Homo sapiens), sequence (Q14994 whole entry, looked up): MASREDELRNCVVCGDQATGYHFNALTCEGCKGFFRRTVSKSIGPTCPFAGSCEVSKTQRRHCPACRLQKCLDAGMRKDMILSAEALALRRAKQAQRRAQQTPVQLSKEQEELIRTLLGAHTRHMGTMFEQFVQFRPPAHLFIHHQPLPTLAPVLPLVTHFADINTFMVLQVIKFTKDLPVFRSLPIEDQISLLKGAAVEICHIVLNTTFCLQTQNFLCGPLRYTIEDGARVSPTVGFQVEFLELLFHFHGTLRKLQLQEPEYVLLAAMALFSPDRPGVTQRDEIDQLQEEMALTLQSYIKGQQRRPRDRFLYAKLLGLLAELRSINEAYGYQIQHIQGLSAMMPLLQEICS
Luciferin 4-monooxygenase (Photinus pyralis), sequence (P08659 whole entry, looked up): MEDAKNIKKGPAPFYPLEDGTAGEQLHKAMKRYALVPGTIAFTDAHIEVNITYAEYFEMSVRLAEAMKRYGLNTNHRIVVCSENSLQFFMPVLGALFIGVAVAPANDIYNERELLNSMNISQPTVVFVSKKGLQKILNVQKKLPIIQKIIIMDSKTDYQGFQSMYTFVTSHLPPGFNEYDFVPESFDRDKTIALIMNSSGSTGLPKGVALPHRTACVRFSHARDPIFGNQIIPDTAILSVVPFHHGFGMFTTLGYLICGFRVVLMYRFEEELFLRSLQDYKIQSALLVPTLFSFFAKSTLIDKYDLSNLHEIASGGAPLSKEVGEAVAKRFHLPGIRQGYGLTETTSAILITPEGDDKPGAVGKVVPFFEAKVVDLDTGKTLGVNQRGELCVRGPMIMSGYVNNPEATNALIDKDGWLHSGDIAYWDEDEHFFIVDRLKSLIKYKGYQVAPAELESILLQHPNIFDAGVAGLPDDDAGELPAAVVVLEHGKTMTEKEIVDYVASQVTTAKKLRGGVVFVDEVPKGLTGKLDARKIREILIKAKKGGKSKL

In the case of `Cc1c2oc3c(C)ccc(C(=O)N[C@@H]4C(=O)N[C@H](C(C)C)C(=O)N5CCC[C@H]5C(=O)N(C)CC(=O)N(C)[C@@H](C(C)C)C(=O)O[C@@H]4C)c3nc-2c(C(=O)N[C@@H]2C(=O)N[C@H](C(C)C)C(=O)N3CCC[C@H]3C(=O)N(C)CC(=O)N(C)[C@@H](C(C)C)C(=O)O[C@@H]2C)c(N)c1=O` (I: T[dV]P[Sar][NMeV] / II: T[dV]P[Sar][NMeV]; ester I:1-I:C, II:1-II:C; linker I:N-II:N via Actinocin(9to1)), the Potency entry in test [1], in [4] and in test [6] was “inactive” in each case. Besides, the Potency in test [2] was 13.3 nM (active); in test [3], 7.5 nM (active) and 33.5 nM (active); in [5] it was 0.266 µM (active).
With `O=C(OCc1ccccc1)c1ccc(O)cc1`, the Potency in test [1] is 31.7 µM (active) and 15.5 µM (active). The Potency entry in test [2], in test [3], in test [4], in [5], in test [7] and in test [6] was “inactive” in each case.
As to `Cc1cccc2n[nH]nc12`, the Potency entry in test [1], in test [2], in [3], in test [4], in test [5] and in test [8] was “inactive” each time. The Potency result in [9], in test [7] and in test [6] was “inactive” in each case.
Consider `CC(C)(C)c1cc(C(C)(C)C)c(O)c(C(C)(C)C)c1`, for which the Potency entry in test [1], in test [2], in test [3], in test [5] and in test [7] was “inactive” each time. Besides, the Potency in test [4] is 12.2 µM (active).
Regarding `O=C(O)c1cn(-c2ccc(F)cc2)c2cc(N3CCNCC3)c(F)cc2c1=O`, the Potency result in test [1], in test [2], in [3], in [5], in test [7] and in [6] was “inactive” throughout.
With `NCCO`, the Potency entry in test [1], in [2], in test [3], in test [5], in [7] and in test [6] was “inactive” in each case.
Take `Oc1ccc(Cl)cc1Cc1cc(Cl)ccc1O`: the Potency result in test [1], in [2], in test [3], in [4] and in test [7] was “inactive” throughout. Besides, the Potency in test [5] is 24.8 µM (active); in [6] it was 54.9 µM (active) and inactive.
On to `CC[C@]1(O)C[C@@H]2CN(CCc3c([nH]c4ccccc34)[C@@](C(=O)OC)(c3cc4c(cc3OC)N(C)[C@H]3[C@@](O)(C(=O)OC)[C@H](OC(C)=O)[C@]5(CC)C=CCN6CC[C@]43[C@@H]65)C2)C1`, for which the Potency result in test [1], in test [5], in [9], in test [7] and in [6] was “inactive” in each case. Besides, the Potency in test [2] was 1.19 µM (active) and 2.98 µM (active); in test [3], 2.66 µM (active) and 4.22 µM (active).
Regarding `O=C(O)c1cccc(C(=O)O)c1`, the Potency result in test [1], in test [2], in [3], in test [5], in [7] and in [6] was “inactive” in each case.
As to `CCCCN(CCO)CCCC`, the Potency result in [1], in [2], in [3], in test [4], in test [5] and in test [8] was “inactive” each time. Also, the Potency entry in test [9], in test [7] and in test [6] was “inactive” in each case.
In the case of `COC(=O)[C@H]1[C@H]2C[C@@H]3c4[nH]c5cc(OC)ccc5c4CCN3C[C@H]2C[C@@H](OC(=O)c2cc(OC)c(OC)c(OC)c2)[C@@H]1OC`, the Potency result in [1], in test [2], in [3], in [5], in test [9] and in [7] was “inactive” in each case. Also, the Potency in [8] was 43.2 µM (active) and 15.8 µM (active); in [6], 24.5 µM (active) and 31.8 µM (active) and inactive.
Take `CC(=O)O[C@]1(C(C)=O)CC[C@H]2[C@@H]3C[C@H](C)C4=CC(=O)CC[C@]4(C)[C@H]3CC[C@@]21C`: the Potency result in test [1], in test [2], in test [3], in test [4], in [5] and in test [7] was “inactive” in each case. The Potency result in test [6] was “inactive”.
In the case of `O=c1n(CC2CO2)c(=O)n(CC2CO2)c(=O)n1CC1CO1` (configuration not stated), the Potency entry in test [1], in test [4], in test [7] and in [6] was “inactive” each time. Besides, the Potency is 54.2 µM (active) and 61.1 µM (active) in [2]; 60.8 µM (active) and 54.5 µM (active) in test [3].
Turning to `CC(C)(C)NCC(O)c1cc(O)cc(O)c1` (configuration not stated), the Potency result in test [1], in [2], in test [3], in test [5] and in test [6] was “inactive” throughout. The Potency in [7] is 596 nM (active).
Consider `CCCCCCCCCCCCc1ccccc1O`, for which the Potency entry in [1] and in test [2] was “inactive” each time. Besides, the Potency in test [10] was 30.6 µM (active); in test [4] it was 4.79 µM (active) and 4.33 µM (active); in [5] it was “inactive and 48.6 µM (active)”; in test [6] it was 19.5 µM (active).
With `Clc1ccc2c(c1)C(N1CCNCC1)=Nc1ccccc1O2`, the Potency result in test [1], in [5], in test [7] and in [6] was “inactive” throughout.
`NC(=Nc1ccccc1)Nc1ccccc1`: the Potency result in [1], in test [5], in test [8], in test [7] and in [6] was “inactive” throughout. Moreover, the Potency in test [2] is 3860 nM (active).
In the case of `CCN(CC)CCOc1ccc(/C(=C(\Cl)c2ccccc2)c2ccccc2)cc1`, the Potency result in test [3], in test [10] and in [4] was “inactive” each time. Besides, the Potency in test [5] was 49.6 µM (active); in test [6] it was 39.7 µM (active).
For the compound `CC(N)=O`, the Potency result in test [1], in test [2], in [3], in test [5], in test [7] and in test [6] was “inactive” throughout.
With `CC1=CC(=O)c2ccccc2C1=O`, the Potency entry in [1], in test [4], in test [5] and in test [9] was “inactive” throughout. Besides, the Potency was 30.6 µM (active) in [10]; 30.6 µM (active) in [8]; 21.9 µM (active) and inactive in [6].
For `Nc1ccc(O)cc1`, the Potency in test [1] was 65.7 µM (active) and inactive; in test [5], 35.7 µM (active) and inactive; in test [8] it was 45 µM (active) and inactive; in [6] it was 50.9 µM (active) and inactive. The Potency entry in test [9] and in test [7] was “inactive” throughout.
On to `Cc1ccc(-c2cc(C(F)(F)F)nn2-c2ccc(S(N)(=O)=O)cc2)cc1`, for which the Potency result in test [1] and in [9] was “inactive” each time. Also, the Potency is 54.3 µM (active) and 54.5 µM (active) and inactive in test [5]; 60.9 µM (active) and inactive in test [8]; 48.4 µM (active) and 34.4 µM (active) and inactive in [7]; 48.8 µM (active) and 54.9 µM (active) and inactive in [6].

The record behind these values is PubChem BioAssay (Tox21).
